# Assay results from the supplement of paper PMC4466140.
# B1: unnamed (peptide)
# chain: KIRRSSLMIPNPQQF
# Target: AgAbp1
# Assay: SPOT peptide array binding signal intensity (averaged, normalized) (arbitrary units (background-subtracted, floor 0; scale differs between SH3 domains)); higher = stronger binding of the SH3 domain to the peptide
# Method: (§1)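 GST-tagged SH3 domains from S. cerevisiae (Sc), A. gossypii (Ag), C. albicans (Ca) and S. pombe (Sp) were incubated at 10 ug/ml overnight at 4 C on cellulose SPOT membranes carrying 292 synthetic 15-mer peptides mined from the S. cerevisiae proteome (cysteines replaced by serines). Binding was detected with anti-GST antibody, HRP secondary and chemiluminescence, quantified with Genespotter, and reported as normalized spot intensities averaged over biological replicates.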
row,Binder,SPOT peptide array binding signal intensity
1,B1,26.5

# Target: AgBbc1
# Assay: as above
# Method: as §1
row,Binder,SPOT peptide array binding signal intensity
1,B1,56.5

# Target: AgBem1-D1
# Assay: as above
# Method: as §1
row,Binder,SPOT peptide array binding signal intensity
1,B1,234

# Target: AgBzz1-D1
# Assay: as above
# Method: as §1
row,Binder,SPOT peptide array binding signal intensity
1,B1,18.5

# Target: AgBzz1-D2
# Assay: as above
# Method: as §1
row,Binder,SPOT peptide array binding signal intensity
1,B1,39

# Target: AgCyk3
# Assay: as above
# Method: as §1
row,Binder,SPOT peptide array binding signal intensity
1,B1,≤ 0

# Target: AgFus1
# Assay: as above
# Method: as §1
row,Binder,SPOT peptide array binding signal intensity
1,B1,88

# Target: AgHof1
# Assay: as above
# Method: as §1
row,Binder,SPOT peptide array binding signal intensity
1,B1,56.8

# Target: AgHse1
# Assay: as above
# Method: as §1
row,Binder,SPOT peptide array binding signal intensity
1,B1,138

# Target: AgLsb1
# Assay: as above
# Method: as §1
row,Binder,SPOT peptide array binding signal intensity
1,B1,86.5

# Target: AgLsb4
# Assay: as above
# Method: as §1
row,Binder,SPOT peptide array binding signal intensity
1,B1,14

# Target: AgMyo5
# Assay: as above
# Method: as §1
row,Binder,SPOT peptide array binding signal intensity
1,B1,2

# Target: AgNbp2
# Assay: as above
# Method: as §1
row,Binder,SPOT peptide array binding signal intensity
1,B1,15

# Target: AgRvs167
# Assay: as above
# Method: as §1
row,Binder,SPOT peptide array binding signal intensity
1,B1,1.67

# Target: AgSho1
# Assay: as above
# Method: as §1
row,Binder,SPOT peptide array binding signal intensity
1,B1,15.5

# Target: AgSla1-D1-D2
# Assay: as above
# Method: as §1
row,Binder,SPOT peptide array binding signal intensity
1,B1,186

# Target: AgSla1-D3
# Assay: as above
# Method: as §1
row,Binder,SPOT peptide array binding signal intensity
1,B1,3.5

# Target: CaAbp1-D1
# Assay: as above
# Method: as §1
row,Binder,SPOT peptide array binding signal intensity
1,B1,316

# Target: CaAbp1-D2
# Assay: as above
# Method: as §1
row,Binder,SPOT peptide array binding signal intensity
1,B1,153

# Target: CaBbc1
# Assay: as above
# Method: as §1
row,Binder,SPOT peptide array binding signal intensity
1,B1,214

# Target: CaBem1-D1
# Assay: as above
# Method: as §1
row,Binder,SPOT peptide array binding signal intensity
1,B1,65.5

# Target: CaBzz1-D1
# Assay: as above
# Method: as §1
row,Binder,SPOT peptide array binding signal intensity
1,B1,195

# Target: CaBzz1-D2
# Assay: as above
# Method: as §1
row,Binder,SPOT peptide array binding signal intensity
1,B1,206

# Target: CaCyk3
# Assay: as above
# Method: as §1
row,Binder,SPOT peptide array binding signal intensity
1,B1,11

# Target: CaFus1
# Assay: as above
# Method: as §1
row,Binder,SPOT peptide array binding signal intensity
1,B1,383

# Target: CaHof1
# Assay: as above
# Method: as §1
row,Binder,SPOT peptide array binding signal intensity
1,B1,1

# Target: CaHse1
# Assay: as above
# Method: as §1
row,Binder,SPOT peptide array binding signal intensity
1,B1,12.5

# Target: CaLsb1
# Assay: as above
# Method: as §1
row,Binder,SPOT peptide array binding signal intensity
1,B1,4

# Target: CaLsb4
# Assay: as above
# Method: as §1
row,Binder,SPOT peptide array binding signal intensity
1,B1,72.5

# Target: CaMyo5
# Assay: as above
# Method: as §1
row,Binder,SPOT peptide array binding signal intensity
1,B1,20.5

# Target: CaNbp2
# Assay: as above
# Method: as §1
row,Binder,SPOT peptide array binding signal intensity
1,B1,129

# Target: CaRvs167
# Assay: as above
# Method: as §1
row,Binder,SPOT peptide array binding signal intensity
1,B1,42.3

# Target: CaRvs167-3
# Assay: as above
# Method: as §1
row,Binder,SPOT peptide array binding signal intensity
1,B1,7.5

# Target: CaSho1
# Assay: as above
# Method: as §1
row,Binder,SPOT peptide array binding signal intensity
1,B1,84.5

# Target: CaSla1-D1-D2
# Assay: as above
# Method: as §1
row,Binder,SPOT peptide array binding signal intensity
1,B1,532

# Target: CaSla1-D3
# Assay: as above
# Method: as §1
row,Binder,SPOT peptide array binding signal intensity
1,B1,352

# Target: ScAbp1
# Assay: as above
# Method: as §1
row,Binder,SPOT peptide array binding signal intensity
1,B1,42

# Target: ScBbc1
# Assay: as above
# Method: as §1
row,Binder,SPOT peptide array binding signal intensity
1,B1,22.2

# Target: ScBem1-D1
# Assay: as above
# Method: as §1
row,Binder,SPOT peptide array binding signal intensity
1,B1,136

# Target: ScBzz1-D1
# Assay: as above
# Method: as §1
row,Binder,SPOT peptide array binding signal intensity
1,B1,40

# Target: ScBzz1-D2
# Assay: as above
# Method: as §1
row,Binder,SPOT peptide array binding signal intensity
1,B1,32

# Target: ScCyk3
# Assay: as above
# Method: as §1
row,Binder,SPOT peptide array binding signal intensity
1,B1,24

# Target: ScFus1
# Assay: as above
# Method: as §1
row,Binder,SPOT peptide array binding signal intensity
1,B1,68

# Target: ScHof1
# Assay: as above
# Method: as §1
row,Binder,SPOT peptide array binding signal intensity
1,B1,≤ 0

# Target: ScHse1
# Assay: as above
# Method: as §1
row,Binder,SPOT peptide array binding signal intensity
1,B1,388

# Target: ScLsb1
# Assay: as above
# Method: as §1
row,Binder,SPOT peptide array binding signal intensity
1,B1,20.5

# Target: ScLsb2
# Assay: as above
# Method: as §1
row,Binder,SPOT peptide array binding signal intensity
1,B1,1.5

# Target: ScLsb3
# Assay: as above
# Method: as §1
row,Binder,SPOT peptide array binding signal intensity
1,B1,15.5

# Target: ScLsb4
# Assay: as above
# Method: as §1
row,Binder,SPOT peptide array binding signal intensity
1,B1,≤ 0

# Target: ScMyo3
# Assay: as above
# Method: as §1
row,Binder,SPOT peptide array binding signal intensity
1,B1,5

# Target: ScMyo5
# Assay: as above
# Method: as §1
row,Binder,SPOT peptide array binding signal intensity
1,B1,7

# Target: ScNbp2
# Assay: as above
# Method: as §1
row,Binder,SPOT peptide array binding signal intensity
1,B1,126

# Target: ScPex13
# Assay: as above
# Method: as §1
row,Binder,SPOT peptide array binding signal intensity
1,B1,46

# Target: ScRvs167
# Assay: as above
# Method: as §1
row,Binder,SPOT peptide array binding signal intensity
1,B1,40.2

# Target: ScSho1
# Assay: as above
# Method: as §1
row,Binder,SPOT peptide array binding signal intensity
1,B1,304

# Target: ScSla1-D1-D2
# Assay: as above
# Method: as §1
row,Binder,SPOT peptide array binding signal intensity
1,B1,526

# Target: ScSla1-D3
# Assay: as above
# Method: as §1
row,Binder,SPOT peptide array binding signal intensity
1,B1,337

# Target: SpAbp1-D1
# Assay: as above
# Method: as §1
row,Binder,SPOT peptide array binding signal intensity
1,B1,95

# Target: SpBbc1
# Assay: as above
# Method: as §1
row,Binder,SPOT peptide array binding signal intensity
1,B1,3.5

# Target: SpBzz1-D1
# Assay: as above
# Method: as §1
row,Binder,SPOT peptide array binding signal intensity
1,B1,311

# Target: SpBzz1-D2
# Assay: as above
# Method: as §1
row,Binder,SPOT peptide array binding signal intensity
1,B1,≤ 0

# Target: SpCyk3
# Assay: as above
# Method: as §1
row,Binder,SPOT peptide array binding signal intensity
1,B1,6

# Target: SpHof1
# Assay: as above
# Method: as §1
row,Binder,SPOT peptide array binding signal intensity
1,B1,94.5

# Target: SpHof1-2
# Assay: as above
# Method: as §1
row,Binder,SPOT peptide array binding signal intensity
1,B1,24

# Target: SpHof1-3
# Assay: as above
# Method: as §1
row,Binder,SPOT peptide array binding signal intensity
1,B1,241

# Target: SpHse1
# Assay: as above
# Method: as §1
row,Binder,SPOT peptide array binding signal intensity
1,B1,184

# Target: SpLsb1
# Assay: as above
# Method: as §1
row,Binder,SPOT peptide array binding signal intensity
1,B1,5.5

# Target: SpLsb4
# Assay: as above
# Method: as §1
row,Binder,SPOT peptide array binding signal intensity
1,B1,144

# Target: SpMyo1
# Assay: as above
# Method: as §1
row,Binder,SPOT peptide array binding signal intensity
1,B1,9.5

# Target: SpNbp2
# Assay: as above
# Method: as §1
row,Binder,SPOT peptide array binding signal intensity
1,B1,33

# Target: SpPex13
# Assay: as above
# Method: as §1
row,Binder,SPOT peptide array binding signal intensity
1,B1,162

# Target: SpRvs167
# Assay: as above
# Method: as §1
row,Binder,SPOT peptide array binding signal intensity
1,B1,17.3

# Target: SpSla1-D1-D2
# Assay: as above
# Method: as §1
row,Binder,SPOT peptide array binding signal intensity
1,B1,8

# Target: SpSla1-D3
# Assay: as above
# Method: as §1
row,Binder,SPOT peptide array binding signal intensity
1,B1,68
